Measured values taken from PubChem BioAssay AID1209 (Sanford-Burnham Center for Chemical Genomics, 2008).
The whole screen tested about 190,000 compounds, of which about 810 (0.43%) were called active. Cut-off read from the data, not from the text of the source: active = inhibition above about 50%; inactive = the rest. What follows is part of a selection rich in actives, with near analogues and random picks from the rest.

biological target: Mannose-6-phosphate isomerase (Homo sapiens) (UniProt P34949); experiment: inhibitors of human PMI, primary screen, biochemical, fluorescence intensity, coupled assay (AID 1209); conditions: purified PMI enzyme, at 20 µM, active compounds read high;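 note: plate controls were DMSO vehicle for no effect and wells lacking substrate for full effect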
Sequence (P34949 whole entry, looked up): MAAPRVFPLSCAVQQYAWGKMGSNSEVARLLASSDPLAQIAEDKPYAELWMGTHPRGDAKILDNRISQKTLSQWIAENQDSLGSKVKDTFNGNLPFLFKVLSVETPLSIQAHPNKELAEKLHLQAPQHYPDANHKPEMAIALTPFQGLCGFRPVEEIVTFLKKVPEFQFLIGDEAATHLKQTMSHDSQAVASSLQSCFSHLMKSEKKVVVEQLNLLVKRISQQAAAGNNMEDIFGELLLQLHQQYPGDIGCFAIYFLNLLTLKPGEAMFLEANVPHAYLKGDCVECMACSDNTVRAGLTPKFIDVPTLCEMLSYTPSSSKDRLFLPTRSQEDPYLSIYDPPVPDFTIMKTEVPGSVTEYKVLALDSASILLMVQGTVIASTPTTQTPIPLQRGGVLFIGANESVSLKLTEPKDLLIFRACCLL

Structure (SMILES) | inhibition
c1ccc2c(c1)nc(N1CCN(C3CCCCC3)CC1)c1nnnn12 | 4.7% (inactive)
O=C(NCc1ccc2c(c1)OCO2)c1cc(-c2ccccc2)on1 | 15.7% (inactive)
CC[n+]1c(C)sc2c3ccsc3ccc21 | 66.7% (active)
CC[n+]1ccccc1/C=C/c1ccc(N(C)C)cc1 | 26.1% (inactive)
C=CCn1c(SCc2ccccc2)nnc1-c1cccnc1 | 1.3% (inactive)
COc1ccc(/C=N/NC(=O)c2ccc(N)cc2)cc1Cn1cc([N+](=O)[O-])cn1 | 2.9% (inactive)
Cc1ccc(C(=O)CSc2ncn[nH]2)cc1 | -6.3% (inactive)
Cc1cc(C)c(C#N)c(SCc2[nH]nc3c2C(c2ccc(F)cc2)C(C#N)=C(N)O3)n1 (configuration not stated) | 12.8% (inactive)
Cc1ccc(C)c(C(C)NC(=O)c2ccccc2Br)c1 (configuration not stated) | -5.5% (inactive)
COc1ccc(OC)c(N=c2ssnc2Cl)c1 | 88.1% (active)
O=C(O)CNC(=O)CC1S/C(=N/N=C2/NC(=O)CS2)NC1=O (configuration not stated) | 25.1% (inactive)
COc1ccccc1CNc1ccc(N2CCCCC2)cc1 | 67.3% (active)
O=C(c1cnn(-c2ccccc2)c1)c1ccccc1O | 19.7% (inactive)
Cc1cccc(CSc2nc3c(c(-c4cccs4)c2C#N)CN(C)CC3)c1 | 69.6% (active)
C[C@@](Cc1ccc(O)c(O)c1)(NN)C(=O)O | 12.9% (inactive)
COc1ccc(-n2cnc3cc([N+](=O)[O-])ccc32)cc1 | 5.5% (inactive)
Cc1ccc(NC(=S)Nc2cccc3cnccc23)cc1C | -0.2% (inactive)
COc1ccc(C2CC2/C(C)=N/OC(=O)C2CC2)cc1 (configuration not stated) | 2.2% (inactive)
CCOc1ccc(NC(=O)NC(C)CC)cc1 (configuration not stated) | -3.9% (inactive)
O=C(CSc1nc2ccc(S(=O)(=O)N3CCOCC3)cc2[nH]1)N1CCOCC1 | 66% (active)
COc1ccc2nc(NNC(=O)C3COc4ccccc4O3)sc2c1 (configuration not stated) | -43.9% (inactive)

Structure (SMILES) | inhibition
Cc1cccc(C(=O)CC(=O)c2cc(Cl)ccc2O)c1 | 5.2% (inactive)
Cc1nn(C(C)CC(=O)O)c(C)c1Br (configuration not stated) | -0.1% (inactive)
O=c1[nH]c2ccccc2n2cnnc12 | -5.1% (inactive)
C=CCN1C(=O)/C(=C/c2ccc(OC(C)=O)c(OCC)c2[N+](=O)[O-])SC1=S | 41.3% (inactive)
Cc1ccc(C(=O)Nc2ccccc2OC(F)F)cc1 | -0.1% (inactive)
O=C1NC(=Nc2ccc(Cl)cc2)/C(=C/c2ccco2)S1 | 1.4% (inactive)
C/C(=N\NC(=O)c1ccc([N+](=O)[O-])cc1)c1cccc([N+](=O)[O-])c1 | 3.4% (inactive)
COC(=O)c1ccccc1NC(=O)c1ccc(-c2ccccc2F)o1 | -1.4% (inactive)
O=C(N/N=C/c1ccc(N2CCOCC2)o1)c1cccc(C(F)(F)F)c1 | -5.7% (inactive)
O=C(/C=C/c1c(Cl)cccc1Cl)NCCc1ccccc1 | -10% (inactive)
O=C(NC(Cc1c[nH]c2ccccc12)C(=O)N/N=C/c1ccc(Cl)cc1)c1cccs1 (configuration not stated) | 18.1% (inactive)
CCN1/C(=C/c2cc[n+](C)cc2)C=Cc2cc(C)ccc21 | 46.3% (inactive)
COCCNC(=O)C(c1cccs1)N(C(=O)Cn1nnc2ccccc21)c1cccc(C(C)=O)c1 (configuration not stated) | -2.6% (inactive)
Cc1cc(Cl)ccc1N=c1ssnc1Cl | 52.8% (active)
CC(=O)Nc1ccc(Nc2cc(N3CCOCC3)c3nonc3c2[N+](=O)[O-])cc1 | -2.7% (inactive)
CCOC(=O)c1nn(-c2ccccc2)c(=O)c2c(N)scc12 | 36.2% (inactive)
Cc1noc(C)c1COc1ccc(C(=O)OCC(=O)NCc2ccccc2Cl)cc1 | 22.4% (inactive)
O=C(O[C@@H]1Cc2c(O)cc(O)cc2O[C@@H]1c1cc(O)c(O)c(O)c1)c1cc(O)c(O)c(O)c1 | 67.2% (active)
O=C1NCCCC2c3c(cc(Br)c(O)c3Br)OC12N1CCCCC1 (configuration not stated) | 24.7% (inactive)
CNC(=S)N1CCc2cc(OC)c(OC)cc2C1COc1ccc(F)cc1 (configuration not stated) | 10.3% (inactive)
Cc1cc(C)cc(-n2cc(C(=O)O)c(=O)cc2C)c1 | 5.3% (inactive)
